# Measurements reported in PubChem BioAssay (Tox21).
# Inconclusive results are not listed. Calls of active or inactive are those of the source. The call rests on the fitted dose curve; in most records, active means well fitted cell-killing curve with a large enough effect in the repeat runs; inconclusive means weak or mixed curves, or effect the other way; inactive means flat fitted curve, though single readings scatter.
# Assay: cAMP Responsive Elements (CRE) small molecule antagonists, cell-based qHTS assay: qHTS cell viability counter screen (AID 2060913); further: nearly all actives have a fitted effect of over 40% in size
# Details: CRE-bla HEK293T viability, CellTiter-Glo luminescence, 5 h; series mostly up to 92.4 µM; viability change, negative = cytotoxic: at the top concentration
# Procedure, shortened: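 Viability of NKH477-stimulated (0.25 uM final) CRE-bla HEK293T cells is measured by CellTiter-Glo luminescence following 3 hrs compound exposure at 37 C.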
# On the % scale 0 is the no-effect control and ±100 the full control effect; potency means the concentration at half of the fitted maximal effect.
Structure (SMILES),"viability change, negative = cytotoxic",Potency
Cc1nnc(-c2ccccc2)c(=O)n1N,4.98% (inactive),–
CC(=[OH+])/C=C(/C)[O-].CC(=[OH+])/C=C(\C)[O-].CC(=[OH+])/C=C(\C)[O-].[Fe],18% (inactive),–
Cc1cc(C(C)(C)c2ccc(O)c(C)c2)ccc1O,-16.4% (inactive),–
CS(=O)(=O)c1ccc(C(=O)C2C(=O)CCCC2=O)c([N+](=O)[O-])c1,2.04% (inactive),–
CCCCCCCc1ccc(O)cc1,-5.77% (inactive),–
CC(C)(O)C#N,–,inactive
O=[N+]([O-])c1cccc(CCl)c1,-9.58% (inactive),–
CCc1cccc(CC)c1N(COC)C(=O)CCl,–,inactive
CCCN(CCC)c1c([N+](=O)[O-])cc(C(C)C)cc1[N+](=O)[O-],–,inactive
Cc1ccccc1O,–,inactive
COc1cccc(C=O)c1,0.992% (inactive),–
C[C@@H]1O[C@@H](O[C@@H]2C=C3CC[C@@H]4[C@H](CC[C@]5(C)[C@@H](c6ccc(=O)oc6)CC[C@]45O)[C@@]3(C)CC2)[C@H](O)[C@H](O)[C@H]1O,–,18.8 nM (active)
O=C(N[C@H]1CN2CCC1CC2)c1cc2ccoc2cn1,1.66% (inactive),–
COC(=O)C(c1ccccc1)C1CCCCN1 (configuration not stated),-4.23% (inactive),–
O=C(O)c1cccc(Cl)c1,3.39% (inactive),–
CC(C)c1ccc(CO)cc1,–,inactive
CC(CCc1ccccc1)NC(C)C(O)c1ccc(O)cc1 (configuration not stated),7.98% [at 42.5 µM] (inactive),–
COc1ccc(C(O)(c2cncnc2)C2CC2)cc1 (configuration not stated),8.19% (inactive),–
O=C(CCl)c1ccc(Cl)cc1Cl,–,inactive
CNC(=O)Oc1ccccc1C1OCCO1,-6.27% (inactive),–
CC(Cc1ccccc1)NCCn1cnc2c1c(=O)n(C)c(=O)n2C (configuration not stated),-1.46% (inactive),–
CCC1(CC)C(=O)N=C(O)NC1=O,-5.31% (inactive),–
